Screening data deposited in PubChem BioAssay by National Center for Advancing Translational Sciences (NCATS).
Only some compounds are listed: those with a hit (about 7% of all), similar ones and a draw of the others.
D3 antag: D3 dopamine receptor (human) antagonism; P35462; D3R cells, DiscoveRx beta-arrestin luminescence, antagonist mode; stronger effect = lower value; max response, negative = inhibition, %; hit rate 2.5% among 360,000; AID 652054; in the data active = max response below about -50%; inconclusive = no clear call, values can overlap the other calls; note: % is set by controls: 0 for no effect and ±100 for the full control effect
Target sequence (P35462 whole entry, looked up): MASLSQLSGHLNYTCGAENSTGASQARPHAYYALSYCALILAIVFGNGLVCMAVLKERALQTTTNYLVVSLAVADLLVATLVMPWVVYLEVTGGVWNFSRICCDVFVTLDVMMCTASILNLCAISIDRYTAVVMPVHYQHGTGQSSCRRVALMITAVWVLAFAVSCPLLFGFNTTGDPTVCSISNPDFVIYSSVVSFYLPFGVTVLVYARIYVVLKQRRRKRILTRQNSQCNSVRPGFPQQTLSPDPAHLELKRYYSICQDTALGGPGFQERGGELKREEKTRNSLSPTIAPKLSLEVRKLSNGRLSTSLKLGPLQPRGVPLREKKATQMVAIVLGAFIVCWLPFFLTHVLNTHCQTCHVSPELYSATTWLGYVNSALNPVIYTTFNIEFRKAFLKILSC
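Cells expressing the human receptor were seeded at 1500 cells/well, incubated overnight at 37 degrees C in 5% CO2, then exposed to library compounds with dopamine controls for 90 minutes at 37 degrees C before luminescent detection.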
a7 integrin act: activates integrin-mediated alleviation for muscular dystrophy. Potency, µM (top dose mostly 38.3 µM), inactives show at the highest dose activation, hits mostly activators. alpha7betagal myoblasts, beta-gal FDG fluorescence, 48 h. hit rate 0.064% among 350,000;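 note: potency is the fitted concentration of half-maximal effect; 100% = response of the positive control SU9516; nearly all actives have a fitted effect of over 60% in size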
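Alpha7betagal+/- myoblasts (passage 13) were plated 16-24 hr, then exposed to compounds (1:260 dilution of DMSO stock) for 48 hours at 37C. After MPER lysis, β-galactosidase reporter activity was read as FDG fluorescence (ex 480/em 540) after 30 minutes.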
S2 tox: cell viability loss in ATXN counter-screen | Potency, µM (titrated, usually from 56.7 µM), most hits filed as cytotoxic | AID 651635 | hit rate 0.49% among 400,000 | S2 cells (HEK-293 line with an ATXN2-luciferase reporter) viability, CellTiter-Fluor protease fluorescence, 24 h; note: potency is the fitted concentration of half-maximal effect; nearly all actives have a fitted effect of over 40% in size
ATXN2 expr inh: inhibitors of ATXN2 expression; AID 1745845; HEK-293 ATXN2-luciferase reporter, luminescence, 24 h; Potency, µM (series often up to 57 µM), for inactives: at the top dose activity change, negative = inhibition, usual class: inhibitors; hit rate 0.72% among 360,000; note: potency is the fitted concentration of half-maximal effect; % is set by controls: 0 for no effect and ±100 for the full control effect; nearly all actives have a fitted effect of over 55% in size
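ATXN2-luciferase reporter cells (luciferase flanked by upstream and downstream ATXN2 gene portions) were treated 24 h at 37 °C with compounds at up to 57 uM. SteadyGlo luminescence gave expression; GF-AFC fluorescence gave viability.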
IL-1B inflam inh: inflammasome signaling inhibition, IL-1 beta readout | hit rate 4.7% among 360,000 | THP-1 LPS/ATP IL-1B secretion, AlphaLISA, 16 h; stronger effect = lower value | activity change, % at 57.5 µM; in the data active = activity change below about -50%; inconclusive = mostly about -30% to -49%; note: % is set by controls: 0 for no effect and ±100 for the full control effect
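Secreted IL-1B measured by AlphaLISA bead assay after 16 h compound exposure of THP-1 cells; compounds (final up to 57.5 uM) added 1 h before LPS (250 ng/mL) and ATP (1.25 mM) stimulation; lower signal means less secretion.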
DRD3 agonist: D3 dopamine receptor (human) agonism; hit rate 0.58% among 410,000; P35462; D3R DiscoveRx beta-arrestin cells, luminescence, 90 min; max activation, %; AID 652048; in the data active = max activation above about 30%; note: 0% is about no effect
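Cells at 1500/well, incubated overnight, then treated with pinned compounds (dopamine as control) for 90 min at 37 degrees C. DiscoveRx reagent added for 30 - 60 minutes at room temperature; luminescence read.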
The depositor's hits bear a star. Unless noted, calls come from the whole dose curve; as a rule, active = well fitted curve in the direction sought with a large enough effect; inconclusive = small, poorly fitted or top-dose-only effect, or another doubt; inactive = no such curve, though single readings can be large; an effect the other way counts as inactive or inconclusive.

CC(C)[C@H](NS(=O)(=O)c1ccccc1)C(=O)OCC(=O)NC(=O)c1cccn1C was read as D3 antag -7.7, a7 integrin act -6.7%, S2 tox inactive, ATXN2 expr inh 15.5%, IL-1B inflam inh 24.7 and DRD3 agonist 4.9.
COc1cccc(CNCCSc2nnnn2C)c1OCc1ccc(Cl)cc1 was read as S2 tox inactive, ATXN2 expr inh inconclusive and DRD3 agonist -15.8.
For COc1cc2ccccc2cc1C(=O)Nc1cc(C)ccn1 the results were D3 antag 21.9, a7 integrin act 43.1%, S2 tox inactive, ATXN2 expr inh 31.6%, IL-1B inflam inh -56.8* and DRD3 agonist 18.0.
CCn1c(SCC(=O)Nc2nc(-c3ccccc3)cs2)nnc1-c1ccccc1 was read as D3 antag -7.7, a7 integrin act -14.2%, S2 tox inactive, ATXN2 expr inh -3.4%, IL-1B inflam inh -62.7* and DRD3 agonist 9.3.
COc1ccc(N2C(=O)[C@@H]3C[C@H]2CN3Cc2cccn2-c2nccs2)cc1Cl was read as S2 tox inactive.
COc1cc(C2C(C(=O)c3ccc(C)o3)=C(O)C(=O)N2Cc2ccccc2)ccc1O (stereo not given) was read as D3 antag -22.2, a7 integrin act 18.0%, S2 tox inactive, ATXN2 expr inh -20.6%, IL-1B inflam inh 0.0 and DRD3 agonist -5.2.
Screening CCCCCOc1c(Cl)cc(C(=O)N(Cc2ccc(C)o2)C2CCS(=O)(=O)C2)cc1Cl (stereo not given) returned S2 tox inconclusive, ATXN2 expr inh inconclusive and DRD3 agonist 1.2.
Screening Cc1ccccc1C(=O)c1cccn1CC(=O)NCCCN1CCCCC1 returned D3 antag -21.4, a7 integrin act inconclusive, S2 tox inactive, ATXN2 expr inh 2.7%, IL-1B inflam inh -11.5 and DRD3 agonist -15.3.
COCCn1nnnc1C(c1cccs1)N1CCN(c2nc3ccccc3s2)CC1 (stereo not given) was read as D3 antag -20.6, a7 integrin act -3.6%, S2 tox inactive, ATXN2 expr inh -9.7%, IL-1B inflam inh -17.3 and DRD3 agonist 1.7.
For Cc1cc(C)c(S(=O)(=O)N2CCN(C(=O)C3COc4ccccc4O3)CC2)c(C)c1 (stereo not given) the results were D3 antag 18.8, a7 integrin act 19.9%, S2 tox inconclusive, ATXN2 expr inh -16.0%, IL-1B inflam inh -2.4 and DRD3 agonist 20.2.
For COc1cc2c(cc1OC)CN(c1ccc([N+](=O)[O-])cc1Cl)CC2 the results were D3 antag inconclusive, a7 integrin act -37.6%, S2 tox inactive, ATXN2 expr inh -6.6%, IL-1B inflam inh -87.8* and DRD3 agonist -6.2.
CSC(=S)NN=C(C)c1cccc(C)n1 was read as D3 antag -21.1, a7 integrin act -40.0%, S2 tox inconclusive, ATXN2 expr inh inconclusive, IL-1B inflam inh inconclusive and DRD3 agonist -1.6.
Screening COC(=O)CCCn1c(C)cc(C(=O)CCl)c1C returned D3 antag 0.7, a7 integrin act -62.2%, S2 tox inconclusive, ATXN2 expr inh 1.5%, IL-1B inflam inh -93.1* and DRD3 agonist -1.0.
COc1ccc(C(=O)/C=C/c2cc(C(=O)O)cc3c2OCOC3)c(O)c1 was read as D3 antag -14.8, a7 integrin act -16.0%, S2 tox inconclusive, ATXN2 expr inh 0.7%, IL-1B inflam inh -93.8* and DRD3 agonist -10.0.
`CN(CCO)c1nc2c(c(=O)n(Cc3ccc(Cl)cc3)c(=O)n2C)n1C` gave D3 antag -5.0, a7 integrin act 0.0%, S2 tox inactive, ATXN2 expr inh 2.4%, IL-1B inflam inh -6.8 and DRD3 agonist -1.7.
Screening COc1cc2c(cc1OC)C(C)N(C(=O)c1cc3ccccc3o1)CC2 (stereo not given) returned D3 antag 28.9, a7 integrin act 12.3%, S2 tox inactive, ATXN2 expr inh inconclusive, IL-1B inflam inh -59.4* and DRD3 agonist -4.0.
O=C(CCl)Nc1cccc(S(=O)(=O)NC2=NCCCCC2)c1 was read as D3 antag -6.1, a7 integrin act -85.0%, IL-1B inflam inh -99.3* and DRD3 agonist -3.7.
O=C(c1cccnc1)N1CCN(Cc2ccccc2Br)CC1 was read as D3 antag -60.2*, a7 integrin act -8.3%, S2 tox inactive, ATXN2 expr inh -8.8%, IL-1B inflam inh 2.7 and DRD3 agonist -14.3.
S=C(NCCc1ccc(Cl)cc1)Nc1ccc(Cl)cc1Cl was read as D3 antag 9.1, a7 integrin act -19.3%, S2 tox inconclusive, ATXN2 expr inh inconclusive, IL-1B inflam inh -78.7* and DRD3 agonist -7.8.
Screening CCOC(=O)c1c(C2COc3ccccc3O2)csc1NC(=O)c1ccco1 (stereo not given) returned D3 antag 13.1, a7 integrin act -47.7%, S2 tox inactive, ATXN2 expr inh -15.6%, IL-1B inflam inh -54.1* and DRD3 agonist 2.5.
COc1ccc(C(=O)C2CCCN(C(=O)C3=CCCC3)C2)cc1OC (stereo not given) was read as D3 antag 1.3, a7 integrin act -7.7%, S2 tox inactive, ATXN2 expr inh -28.3%, IL-1B inflam inh 10.5 and DRD3 agonist -0.1.
For Brc1ccccc1OCCCCN1CCCCC1 the results were D3 antag -96.6*, a7 integrin act -13.2%, S2 tox inactive, ATXN2 expr inh -4.3%, IL-1B inflam inh -18.4 and DRD3 agonist -16.1.
COc1cc(N=Nc2ccccc2C(=O)O)ccc1O was read as D3 antag -57.9*, a7 integrin act 8.6%, S2 tox inconclusive, IL-1B inflam inh 29.8 and DRD3 agonist -5.0.
`Cc1ccccc1OCC(=O)OC1CCN(C)CC1` gave D3 antag 0.0, a7 integrin act 22.2%, S2 tox inactive, ATXN2 expr inh 7.0%, IL-1B inflam inh 4.6 and DRD3 agonist -8.2.
CCOc1ccc(NC(=O)CN(C)Cc2ccc3c(c2)OCO3)cc1S(=O)(=O)N1CCCC1 was read as D3 antag -68.2*, a7 integrin act -16.7%, S2 tox inactive, ATXN2 expr inh -9.5%, IL-1B inflam inh inconclusive and DRD3 agonist -15.0.
For COc1ccc2cc3[n+](cc2c1O)CCc1cc2c(cc1-3)OCO2 the results were D3 antag 0.7, S2 tox inconclusive, ATXN2 expr inh -2.2%, IL-1B inflam inh 8.8 and DRD3 agonist -1.6.
COc1ccc2nc(NC(=O)c3cc(S(=O)(=O)N4CCOCC4)ccc3C)sc2c1 was read as D3 antag -5.8, a7 integrin act -33.7%, S2 tox inactive, ATXN2 expr inh 7.7%, IL-1B inflam inh -20.7 and DRD3 agonist 1.2.
